Measurements taken from ChEMBL document CHEMBL3988442, “University of Dundee, Small-Polar-MMV Screening Library” (2021).
For some of these results: Results with a measured potency or affinity are listed apart.

What was measured:
Set-up in all cases: scale not given: direction of the effect not stated beside the values
[1] = target: Protein translocase subunit SecA (Escherichia coli (strain K12)) (UniProt P10408); experiment: Assay to Identify E. coli SecA ATPase Inhibitors; assay type: functional; conditions: 30 µM
Sequence of Protein translocase subunit SecA (Escherichia coli (strain K12)) (P10408 whole entry): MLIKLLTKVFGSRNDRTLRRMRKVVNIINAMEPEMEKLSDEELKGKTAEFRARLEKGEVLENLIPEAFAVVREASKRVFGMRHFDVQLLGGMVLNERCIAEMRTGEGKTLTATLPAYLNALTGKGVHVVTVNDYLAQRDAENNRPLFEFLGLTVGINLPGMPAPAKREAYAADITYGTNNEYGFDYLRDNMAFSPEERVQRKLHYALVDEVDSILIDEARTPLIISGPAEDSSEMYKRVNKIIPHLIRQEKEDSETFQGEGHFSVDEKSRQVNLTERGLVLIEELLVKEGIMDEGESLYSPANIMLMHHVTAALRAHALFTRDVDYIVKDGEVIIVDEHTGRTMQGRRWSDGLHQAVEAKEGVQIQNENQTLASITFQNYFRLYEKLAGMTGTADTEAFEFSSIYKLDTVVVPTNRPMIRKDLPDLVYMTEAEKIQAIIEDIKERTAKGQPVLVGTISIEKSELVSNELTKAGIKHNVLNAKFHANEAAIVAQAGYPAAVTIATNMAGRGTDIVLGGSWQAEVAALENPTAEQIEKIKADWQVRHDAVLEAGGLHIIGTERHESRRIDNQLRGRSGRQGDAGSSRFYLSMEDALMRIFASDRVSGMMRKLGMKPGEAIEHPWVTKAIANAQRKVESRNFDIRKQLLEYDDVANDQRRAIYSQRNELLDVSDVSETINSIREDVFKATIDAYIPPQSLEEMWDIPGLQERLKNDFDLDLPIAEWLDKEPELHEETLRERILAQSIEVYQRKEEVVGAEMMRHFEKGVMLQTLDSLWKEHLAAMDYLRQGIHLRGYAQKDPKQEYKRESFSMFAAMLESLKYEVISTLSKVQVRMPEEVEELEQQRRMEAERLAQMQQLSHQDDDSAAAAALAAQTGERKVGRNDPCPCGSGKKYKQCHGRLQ

[2] = target: T1, Ubiquitin-activating enzyme e1, putative (Leishmania donovani (strain BPK282A1)) (UniProt E9BSI1); experiment: Leishmania donovani Ubiquitin Activating Enzyme (LdE1); assay type: functional; conditions: 30 µM
T1 sequence (whole entry): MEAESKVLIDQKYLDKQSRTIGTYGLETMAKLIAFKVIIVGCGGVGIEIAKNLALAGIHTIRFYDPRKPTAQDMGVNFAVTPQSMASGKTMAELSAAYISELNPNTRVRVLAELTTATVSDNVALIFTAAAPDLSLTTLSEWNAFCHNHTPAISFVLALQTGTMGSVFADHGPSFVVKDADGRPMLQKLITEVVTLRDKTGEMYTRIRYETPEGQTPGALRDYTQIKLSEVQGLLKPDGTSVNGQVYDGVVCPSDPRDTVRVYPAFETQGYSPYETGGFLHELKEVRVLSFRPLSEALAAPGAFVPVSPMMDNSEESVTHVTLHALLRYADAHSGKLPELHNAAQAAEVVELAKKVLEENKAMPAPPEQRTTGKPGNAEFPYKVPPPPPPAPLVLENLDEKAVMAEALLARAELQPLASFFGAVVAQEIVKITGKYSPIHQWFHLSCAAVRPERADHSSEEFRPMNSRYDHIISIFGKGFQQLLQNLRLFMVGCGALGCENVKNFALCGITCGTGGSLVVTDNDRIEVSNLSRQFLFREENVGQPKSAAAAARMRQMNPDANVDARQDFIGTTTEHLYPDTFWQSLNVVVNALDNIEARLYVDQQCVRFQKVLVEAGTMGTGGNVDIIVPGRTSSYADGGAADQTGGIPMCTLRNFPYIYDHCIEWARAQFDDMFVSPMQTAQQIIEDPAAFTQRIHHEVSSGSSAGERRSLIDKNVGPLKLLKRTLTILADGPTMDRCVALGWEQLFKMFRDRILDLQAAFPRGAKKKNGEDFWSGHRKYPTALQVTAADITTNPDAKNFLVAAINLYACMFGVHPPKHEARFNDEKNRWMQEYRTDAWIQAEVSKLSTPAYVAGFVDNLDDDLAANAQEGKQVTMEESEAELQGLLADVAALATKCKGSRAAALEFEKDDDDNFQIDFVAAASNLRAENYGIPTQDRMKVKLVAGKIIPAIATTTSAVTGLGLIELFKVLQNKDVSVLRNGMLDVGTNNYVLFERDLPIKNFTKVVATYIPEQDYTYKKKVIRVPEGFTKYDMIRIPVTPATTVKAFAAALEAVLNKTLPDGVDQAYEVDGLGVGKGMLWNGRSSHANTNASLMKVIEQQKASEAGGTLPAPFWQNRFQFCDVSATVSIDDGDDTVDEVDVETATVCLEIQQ

[3] = target: AMP-activated protein kinase, AMPK (Homo sapiens) (UniProt P54646+O43741+P54619+Q9UGJ0+Q9Y478+Q13131+Q9UGI9); experiment: AMP-dependent Kinase enzyme assay. An in vitro enzyme assay that detects ADP turnover that is directly proportional to AMPK activity. This uses naive AMPK that is activated during the assay with MK-8722; assay type: functional; conditions: 30 µM
[4] = target: Sialic acid-binding Ig-like lectin 9 (Homo sapiens) (UniProt Q9Y336); experiment: Hs-Siglec9 ALPHAscreen SOP 20170721; conditions: 10 µM
Sequence of Sialic acid-binding Ig-like lectin 9 (Homo sapiens) (Q9Y336 whole entry): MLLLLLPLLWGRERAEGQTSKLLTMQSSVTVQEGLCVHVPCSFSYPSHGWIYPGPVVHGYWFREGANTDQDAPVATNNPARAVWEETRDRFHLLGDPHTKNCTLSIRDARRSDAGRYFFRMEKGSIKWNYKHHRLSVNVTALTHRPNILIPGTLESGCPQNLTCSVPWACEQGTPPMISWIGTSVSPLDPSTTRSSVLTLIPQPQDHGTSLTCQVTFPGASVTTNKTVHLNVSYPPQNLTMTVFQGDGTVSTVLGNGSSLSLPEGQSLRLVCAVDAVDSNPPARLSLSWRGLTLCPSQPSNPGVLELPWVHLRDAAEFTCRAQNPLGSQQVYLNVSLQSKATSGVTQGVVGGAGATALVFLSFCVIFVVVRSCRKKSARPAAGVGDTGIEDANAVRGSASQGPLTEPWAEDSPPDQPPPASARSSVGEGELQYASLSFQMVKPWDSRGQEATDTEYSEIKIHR

Trypanosoma cruzi = experiment: Trypanosoma cruzi phosphomannomutase and mannose-1-phosphate guanylyltransferase assay; assay type: functional; conditions: 10 µM
[5] = target: T2, Arginase-2, mitochondrial (Homo sapiens) (UniProt P78540); experiment: in vitro enzyme assay to detect the production of urea directly proportional to the activity of Arginase II; assay type: functional; conditions: 33.3 µM; also: in the data most compounds retested in dose-response had high values
T2 sequence (whole entry): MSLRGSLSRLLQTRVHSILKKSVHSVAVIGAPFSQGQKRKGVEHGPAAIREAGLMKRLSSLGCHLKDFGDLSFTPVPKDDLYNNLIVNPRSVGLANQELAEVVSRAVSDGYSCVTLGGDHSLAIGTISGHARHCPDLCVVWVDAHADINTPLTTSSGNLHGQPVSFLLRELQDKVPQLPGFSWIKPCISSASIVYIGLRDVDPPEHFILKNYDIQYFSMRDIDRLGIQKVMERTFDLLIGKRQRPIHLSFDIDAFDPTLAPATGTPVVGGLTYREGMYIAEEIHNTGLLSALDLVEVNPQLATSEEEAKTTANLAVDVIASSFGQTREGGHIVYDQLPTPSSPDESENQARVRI

[6] = target: T3, Proteasome subunit beta (Trypanosoma cruzi) (UniProt O96673); experiment: Trypanosoma cruzi proteasome chymotrypsin-like activity (TcProtChymo) assay.; also: in the data most compounds retested in dose-response had high values; assay type: functional; conditions: 9.37 µM
T3 sequence (whole entry): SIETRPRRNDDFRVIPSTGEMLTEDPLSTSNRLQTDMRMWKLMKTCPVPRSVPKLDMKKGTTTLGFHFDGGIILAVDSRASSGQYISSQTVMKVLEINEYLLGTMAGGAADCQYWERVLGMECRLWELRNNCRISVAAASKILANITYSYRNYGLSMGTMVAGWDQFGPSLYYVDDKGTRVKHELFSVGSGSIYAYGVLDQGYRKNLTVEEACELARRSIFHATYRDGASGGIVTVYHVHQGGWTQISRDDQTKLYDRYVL

Homo sapiens = species on record: Homo sapiens; experiment: To identify inhibition of the IFN signalling (Jak-Stat) pathway via expression of an eGFP reporter gene under the control of an IFN-stimulated response element (ISRE) containing MxA promoter.; assay type: functional; conditions: 30 µM
[7] = target: T4, Tyrosyl-tRNA synthetase, putative (Trypanosoma cruzi (strain CL Brener)) (UniProt Q4DSP6); experiment: Trypanosoma cruzi tyrosyl tRNA synthetase (TcYRS) _High Tyrosine SOP; assay type: functional; conditions: 30 µM; also: in the data most compounds retested in dose-response had high values
T4 sequence (whole entry): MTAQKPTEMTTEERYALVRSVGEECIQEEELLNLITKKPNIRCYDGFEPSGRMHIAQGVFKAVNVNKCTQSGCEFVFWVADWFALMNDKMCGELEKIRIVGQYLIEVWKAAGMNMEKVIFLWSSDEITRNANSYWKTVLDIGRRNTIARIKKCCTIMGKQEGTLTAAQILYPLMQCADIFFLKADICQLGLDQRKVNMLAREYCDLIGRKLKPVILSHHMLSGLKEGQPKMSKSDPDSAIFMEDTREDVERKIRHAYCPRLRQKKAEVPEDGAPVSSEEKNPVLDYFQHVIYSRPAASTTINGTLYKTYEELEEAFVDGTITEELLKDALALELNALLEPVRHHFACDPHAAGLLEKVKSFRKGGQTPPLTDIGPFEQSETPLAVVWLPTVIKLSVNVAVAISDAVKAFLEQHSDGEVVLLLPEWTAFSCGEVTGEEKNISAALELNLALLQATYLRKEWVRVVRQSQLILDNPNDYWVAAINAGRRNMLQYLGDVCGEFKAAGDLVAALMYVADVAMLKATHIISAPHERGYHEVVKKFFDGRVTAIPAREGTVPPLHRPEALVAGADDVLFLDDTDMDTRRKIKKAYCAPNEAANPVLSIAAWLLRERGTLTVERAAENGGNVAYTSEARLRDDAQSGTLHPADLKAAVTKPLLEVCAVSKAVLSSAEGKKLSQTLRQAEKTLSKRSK

[8] = target: T4, Tyrosyl-tRNA synthetase, putative (Trypanosoma cruzi (strain CL Brener)); experiment: Trypanosoma cruzi tyrosyl tRNA synthetase (TcYRS) SOP; assay type: functional; conditions: 30 µM
[9] = target: Chromo domain-containing protein 1 (Saccharomyces cerevisiae (strain ATCC 204508 / S288c) (Baker's yeast)) (UniProt P32657); experiment: ScCHD-1 Enzyme Inhibition Assay; assay type: functional; conditions: 30 µM; also: in the data most compounds retested in dose-response had high values
Sequence of Chromo domain-containing protein 1 (Saccharomyces cerevisiae (strain ATCC 204508 / S288c) (Baker's yeast)) (P32657 whole entry, the tested form may be a part): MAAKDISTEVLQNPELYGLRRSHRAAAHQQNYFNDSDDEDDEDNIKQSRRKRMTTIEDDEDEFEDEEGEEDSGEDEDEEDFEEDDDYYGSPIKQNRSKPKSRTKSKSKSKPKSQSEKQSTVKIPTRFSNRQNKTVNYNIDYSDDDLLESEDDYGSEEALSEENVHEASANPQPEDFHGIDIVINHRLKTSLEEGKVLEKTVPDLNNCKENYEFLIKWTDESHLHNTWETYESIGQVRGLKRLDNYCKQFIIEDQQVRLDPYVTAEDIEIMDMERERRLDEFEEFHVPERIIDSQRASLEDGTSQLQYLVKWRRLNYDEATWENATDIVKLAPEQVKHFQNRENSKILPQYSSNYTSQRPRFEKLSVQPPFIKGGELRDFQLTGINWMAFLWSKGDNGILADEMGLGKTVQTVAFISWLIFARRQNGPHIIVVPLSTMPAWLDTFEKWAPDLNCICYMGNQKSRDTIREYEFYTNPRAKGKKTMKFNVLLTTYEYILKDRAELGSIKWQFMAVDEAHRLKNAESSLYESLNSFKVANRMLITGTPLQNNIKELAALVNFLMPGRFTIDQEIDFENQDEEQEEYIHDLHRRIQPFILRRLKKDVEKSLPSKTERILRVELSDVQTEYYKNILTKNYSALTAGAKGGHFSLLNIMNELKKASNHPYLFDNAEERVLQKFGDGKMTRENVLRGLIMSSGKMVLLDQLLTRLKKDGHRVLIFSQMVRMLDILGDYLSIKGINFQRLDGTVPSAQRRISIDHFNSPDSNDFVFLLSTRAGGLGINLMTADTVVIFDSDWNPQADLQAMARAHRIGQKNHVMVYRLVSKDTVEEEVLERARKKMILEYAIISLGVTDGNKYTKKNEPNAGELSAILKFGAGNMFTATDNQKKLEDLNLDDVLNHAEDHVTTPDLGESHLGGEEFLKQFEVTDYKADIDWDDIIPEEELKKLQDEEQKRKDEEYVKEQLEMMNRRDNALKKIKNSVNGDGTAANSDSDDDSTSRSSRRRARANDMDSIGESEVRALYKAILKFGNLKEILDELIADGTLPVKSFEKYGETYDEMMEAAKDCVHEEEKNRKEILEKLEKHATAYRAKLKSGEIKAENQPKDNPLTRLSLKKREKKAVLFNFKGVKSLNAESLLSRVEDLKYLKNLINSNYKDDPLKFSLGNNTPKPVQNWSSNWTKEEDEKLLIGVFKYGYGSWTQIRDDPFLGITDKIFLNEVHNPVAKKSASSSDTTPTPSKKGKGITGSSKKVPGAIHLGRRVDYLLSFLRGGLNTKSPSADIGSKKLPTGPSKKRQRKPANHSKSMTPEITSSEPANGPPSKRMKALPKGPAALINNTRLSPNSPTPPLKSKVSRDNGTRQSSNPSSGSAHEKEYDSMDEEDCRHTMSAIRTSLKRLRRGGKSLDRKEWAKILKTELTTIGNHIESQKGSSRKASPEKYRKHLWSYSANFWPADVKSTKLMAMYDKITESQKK

Row | Structure (SMILES) | Percent Effect [1] [%] | Percent Effect [2] [%] | Percent Effect [3] [%] | Percent Effect [4] [%] | Percent Effect (Trypanosoma cruzi) [%] | Percent Effect [5] [%] | Percent Effect [6] [%] | Percent Effect (Homo sapiens) [%] | Percent Effect [7] [%] | Percent Effect [8] [%] | Percent Effect [9] [%]
1 | Cc1ccc(C(=O)N2CCN(C(=O)Nc3ccccn3)CC2)o1 | -7.04 | -2.6 | 9.04 | -0.542 | -5.58 | 2.32 | 9.13 | 11 | 0 | -4.71 | -16.4
2 | O=C(c1cccc(S(=O)(=O)NCCCc2ccco2)c1)N1CCOCC1 | -4.29 | 2.74 | 6.53 | -4.06 | 1.37 | 1.82 | 5.86 | -5.12 | 7.53 | 15 | -2.3
3 | O=C(c1cnn2c1OCCC2)N1CCN(C/C=C/c2ccccc2)CC1 | -2.24 | 7.79 | 3.47 | 6.1 | -1.28 | -5.81 | 8.88 | 10.8 | 5.29 | 16.7 | -8.13
4 | O=C1COC2(CCN(Cc3cccs3)CC2)CN1c1ccccc1 | -2.08 | 5.48 | 0.847 | 2.36 | -1.39 | -2.4 | 7.62 | -0.737 | 3.12 | 3.7 | -0.651
5 | Cc1ccc(-c2nc(CNCCn3cccn3)cs2)o1 | 1.6 | -429 | 4.22 | -1.49 | 1.13 | 4.6 | 8.19 | 10.3 | 11.3 | 4.88 | 1.79
6 | CN(C)C(=O)CN1CCC2(CCCN(Cc3cccn3C)C2)C1=O (stereo unspecified) | -6.92 | 10.7 | 0.926 | -7.4 | -5.12 | -3.96 | 18.2 | 10.5 | 1.06 | 1.28 | -7.43
7 | O=C(c1cnoc1)N1CCC[C@]2(C[C@H](Oc3ncccc3F)CO2)C1 | -4.36 | -30.1 | -3.76 | 25 | 9.72 | -5.59 | 11.7 | 9.74 | 4.17 | 8.64 | -3.75
8 | O=C(NCC(O)c1ccccc1Cl)c1cccc(-n2cnnn2)c1 (stereo unspecified) | -1.49 | 11 | -3.34 | 14.3 | 1.18 | 1.36 | 14.2 | 24.8 | 3.23 | 7.5 | 98.6
9 | CC(C)c1nc2c(n1C)CCN(Cc1nc(-c3ccsc3)no1)C2 | -1.67 | -24.3 | -9.21 | 0.639 | 7.71 | -1.29 | 10.1 | 1.59 | 9.9 | 25.6 | -0.805
10 | O=C1CO[C@@H]2CN(S(=O)(=O)c3ccccc3)C[C@H]2N1CC1CC1 | -1.03 | 8 | 4.02 | 2.54 | -3.28 | -44.3 | 7.86 | -3.38 | -8.33 | -20 | -6.74
11 | CC(C)NC(=O)[C@@H]1CCO[C@@H]2CCN(c3ncccn3)C[C@H]21 | -6.07 | 16 | -1.13 | 0.524 | 0.579 | -45 | 4.1 | -11 | 8.33 | 10 | -7.2
